Rows were chosen to be rich in hits. Some 1.6% of all compounds tested hit in one or more screens of this group.
PfHsp40 rescue: compounds rescuing yeast from Plasmodium falciparum HSP40 toxicity; S. cerevisiae expressing PfHsp40, growth rescue, ATP luminescence; actives 0.68% (n = 340,000); growth rescue, % at 12.5 µM; in the data active means growth rescue above about 28%, passing the limit was not always enough; inconclusive means no clear call, values can overlap the other calls;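 further: yeast W303a lacking pdr1 and pdr3 grown in galactose medium; growth measured after three days at 30 °C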
Sa ugtP lethal: growth inhibition of S. aureus ugtP deletion strain | actives 0.54% (n = 330,000) | S. aureus RN4220 ugtP deletion, OD600 growth, 16 h | growth inhibition, % (no concentration beside the values); in the data active means growth inhibition above about 68%;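 further: plate controls were untreated wells for no effect and antibiotic for full effect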
BJeLR lethal: kills HRASV12-expressing BJeLR cells; BJeLR (HRASV12) viability, CellTiter-Glo ATP luminescence, 48 h; inhibition, % (concentration not given with the values); actives 0.17% (n = 300,000); AID 1554; in the data active means inhibition above about 50%; inconclusive means no clear call, values can overlap the other calls
Sa RN4220 lethal: kills Staphylococcus aureus RN4220 | S. aureus RN4220 growth, OD600, 16 h | inhibition, % (concentration not given with the values) | actives 0.33% (n = 330,000) | AID 1259311; in the data active means inhibition above about 85%;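 further: plate controls were untreated cells for no effect and reference antibiotic for full effect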
CCHF vOTU inh: CCHFV vOTU protease inhibition; AID 651958; actives 0.55% (n = 370,000); inhibition, % at 11.5 µM; Pep-AMC fluorescence; in the data active means inhibition above about 30%; further: 0% = vehicle wells with enzyme and 100% = no enzyme wells
* = called active by the depositor; ? = inconclusive; nt = no result given.

SMILES | PfHsp40 rescue | Sa ugtP lethal | BJeLR lethal | Sa RN4220 lethal | CCHF vOTU inh
c1ccc(Oc2cccc(OCCCn3cncn3)c2)cc1 | 95* | 16 | -2 | 5 | 15
CC(C)Oc1cccc(C(=O)NC(=S)Nc2ccc(N3CCN(C)CC3)cc2)c1 | -1 | 98* | 15 | 6 | 6
O=C(NC(CO)C(O)c1ccc([N+](=O)[O-])cc1)C(Cl)Cl (stereo not drawn) | -2 | 96* | 1 | 89* | 3
CCN(CC)c1nc(-c2ccccn2)nc(-c2ccccc2)c1C#N | 71* | -6 | 10 | 1 | 10
O=P(Oc1ccccc1)(Oc1ccccc1)C(O)c1ccc(Cl)cc1 (stereo not drawn) | 140* | 1 | -22 | 8 | 22
C[n+]1c2n(c3ccccc31)N=C(c1ccccc1)CS2 | 0 | -2 | 9 | 1 | 10
CN(c1ccccc1)S(=O)(=O)c1ccc(C(=O)Nc2nnc(-c3ccc(F)cc3)o2)cc1 | nt | 100* | -5 | 100* | nt
Cc1ccc(S(=O)(=O)NC(=O)Nc2ccc(N(C)C)cc2)cc1 | 0 | 11 | -14 | 4 | 50*
O=C(c1ccc(N2CCN(C(=O)c3cccc(F)c3)CC2)cc1)c1cccc(F)c1 | 2 | 0 | 3 | 0 | 5
O=C(c1cccc(F)c1)N1CCN(C2CCCCC2)CC1 | 54* | 8 | 2 | 3 | -7
CSCCC1NC(=O)N(CC(=O)N2CCc3ccccc3C2)C1=O (stereo not drawn) | 50* | -2 | nt | 0 | 18
COc1ccc(C)cc1NC(=O)CSc1nnc(COc2ccccc2)n1Cc1ccco1 | 1 | -9 | -5 | -4 | 10
O=C(Nc1nnc(S(=O)(=O)Cc2ccc(F)cc2)s1)c1ccccc1F | 45* | 0 | -3 | 11 | 11
Cn1cc(/C=N/NC(=O)c2cc3cc(Br)ccc3o2)c2ccccc21 | nt | nt | -8 | nt | 6
CC(=O)[C@]1(O)Cc2c(O)c3c(c(O)c2[C@@H](O[C@H]2C[C@H](N)[C@H](O)[C@H](C)O2)C1)C(=O)c1ccccc1C3=O | nt | nt | 82* | nt | nt
NCCCCc1ccc2ccc3cccc4ccc1c2c34 | 2 | 100* | nt | 101* | -4
Cc1cccc2c1OCCC2=NNC(=O)COc1ccccc1Cl | nt | -11 | nt | 2 | nt
Cc1cc(=O)oc2cc(OCCCC[n+]3ccccc3)ccc12 | 2 | -4 | -13 | 0 | -21
CC(=NNC(=S)N1CCN(c2ccccn2)CC1)c1nccs1 | 108* | nt | nt | nt | nt
COC(=O)c1cccc(C23CC4(C2)C(CN(Cc2cccnc2)C4c2ccccc2)C3c2ccccc2)c1 (stereo not drawn) | nt | 5 | nt | -1 | nt
COc1ccccc1OCc1cc(C(=O)N2CCN(C)C(c3ccccc3)C2)no1 (stereo not drawn) | -1 | 2 | -2 | 1 | 9
CCn1cc(C(=O)NCc2cccc(F)c2)c(=O)c2cc(F)c(N3CCN(C(=O)c4ccco4)CC3)cc21 | 0 | 46 | 1 | 18 | -2
O=C(Cn1cnc2ccc(Cl)cc2c1=O)c1cccs1 | 0 | 1 | -12 | -12 | 1
Cc1nnc(SCC2=C(C(=O)O)N3C(=O)C(NC(=O)C(C)n4nc(C(F)(F)F)cc4C)C3SC2)s1 (stereo not drawn) | 1 | 101* | 2 | 100* | 1
CSc1ccc(C=NS(=O)(=O)c2ccccc2)cc1 | nt | 6 | nt | 4 | nt
SMILES | PfHsp40 rescue | Sa ugtP lethal | BJeLR lethal | Sa RN4220 lethal | CCHF vOTU inh
CC(=NN=C(C)c1cccc(N)c1)c1cccc(N)c1 | nt | 2 | nt | 8 | nt
Cc1cc(Cl)ccc1OCc1n[nH]c(=S)n1C1CCCCC1 | 80* | 5 | -12 | 6 | 17
COc1ccc(C)cc1NC(=O)NNC(=O)c1cc2ccccc2cc1O | 1 | -9 | -11 | 2 | 20
O=C(O)CC1SC(=NN=C2CCCCC2)N(c2ccccc2)C1=O (stereo not drawn) | nt | -1 | nt | 1 | nt
CN(C)C1C(=O)C(C(N)=O)=C(O)C2(O)C(=O)C3=C(O)c4c(O)cccc4C(C)(O)C3C(O)C12 (stereo not drawn) | 7 | 100* | 3 | 100* | 8
COc1cc(/C=C2/C(=O)N(c3ccccc3)N=C2C)ccc1OS(=O)(=O)c1ccccc1 | nt | nt | -6 | nt | nt
O=C(NCCC(=O)N1CCCCC1)c1ccc(Br)cc1 | 0 | 3 | 7 | 2 | 12
N#Cc1ccc(C23CC4(C2)C(CN(Cc2cccnc2)C4c2ccccc2)C3c2ccccc2)cc1 (stereo not drawn) | nt | 17 | nt | -8 | nt
Cc1cc(C)cc(NC(=O)[C@H](Cc2c[nH]c3ccccc23)NC(=O)[C@@H]2Cc3ccccc3CN2)c1 | 1 | 1 | 3 | -1 | 8
O=[N+]([O-])c1ccc(O)c(-c2cc(C(F)(F)F)nc(-c3ccccc3)n2)c1 | -1 | 99* | 68* | 100* | 2
CC(=NNC(=O)Cc1c(C)[nH][nH]c1=O)c1ccc(O)cc1 | nt | 0 | nt | 4 | nt
COc1cccc(NC(=O)C/C(C)=N/NC(=O)c2ccccc2Cl)c1 | 39* | nt | -7 | nt | -3
CCCCN1C(=N)N(C(CCC)CN2CCCC2CN2C(N)=NCC2Cc2ccccc2)CC1Cc1ccccc1 (stereo not drawn) | nt | 98* | nt | 82 | nt
O=C(NCCCSc1ccccc1)c1cc(Br)ccc1O | 196* | 81 | -6 | 83* | 11
COc1ccc(-c2cc3nc4n(c(=O)c3s2)CCC4)cc1 | 3 | -8 | 25 | 5 | -92
N#Cc1ccc(C=NNC(=O)CCc2ccc(S(=O)(=O)N3CCOCC3)cc2)cc1 | nt | 1 | nt | 0 | nt
CC1CCN(C2=NC(=O)C(=Cc3cn(-c4ccccc4)nc3-c3cccc(S(=O)(=O)N(C)C)c3)S2)CC1 | nt | -12 | nt | 5 | nt
CCCn1c(=O)c(C(=O)Nc2cccc(C)c2)c(O)c2ccccc21 | -1 | 84* | -1 | 7 | 5
Oc1c(Cl)cccc1Cc1cc(Cl)cc(Cl)c1O | 406* | 100* | nt | 100* | 23
Cc1ccc(S(=O)(=O)NC23CC4CC(CC(C4)C2)C3)cc1 | 107* | nt | nt | nt | 9
CN1CCc2cc3c(c4c2[C@H]1[C@H](O)c1ccccc1-4)OCO3 | 1 | nt | 9 | nt | 37*
CCN1C(=O)C2C(c3ccc(OC)cc3)N3C(=O)CN(CC4CC4)C(=O)[C@@]3(C)C2C1=O (stereo partly drawn) | nt | -5 | nt | 0 | nt
C#CCOCCOCCOCCNc1nc(N2CCN(C(=O)C(CCCCN)n3cc(CCCC)nn3)CC2)nc(N2CCN(C(=O)C(C(C)O)n3cc(CCCCN)nn3)CC2)n1 (stereo not drawn) | nt | -3 | nt | 4 | nt
COc1cc(Br)cc(/C=C/c2ccc3cccc(O)c3n2)c1O | 0 | 4 | -2 | -8 | 4
Cc1ccc(S(=O)(=O)Nc2ccccc2C=Nc2nc3ccccc3n2C)cc1 | nt | 5 | nt | 28 | nt
O=C(NN=CC1C(c2ccccc2)C1(Cl)Cl)c1cccc(Br)c1 (stereo not drawn) | nt | 9 | nt | 0 | nt
Cn1c(COc2ccc3ccccc3c2)nnc1SCC(=O)OC1CCCCC1 | 49* | -17 | -7 | -2 | 2
CO[C@@]1(NC(=O)C2SC(=C(C(N)=O)C(=O)O)S2)C(=O)N2C(C(=O)O)=C(CSc3nnnn3C)CSC21 (stereo partly drawn) | nt | 100* | nt | 100* | nt

Screens (PubChem BioAssay)
